This is an account of results in a collection of fitness landscapes (doi:10.1126/science.1257360).

In all, about 140,000 sequences were measured (“enrichment ratio after two sorts for PhoP signalling”: median about 0, highest 2% from about 11 on). The sample holds the highest values, similar sequences and a random draw of the others, so the mix is not that of the screen. Bounds are passed on as bounds.

Sequences and labels used below:
B1: PhoQ; a variant is named by its letters at X, in order, P23837 (parent)
chain: MKKLLRLFFPLSLRVRFLLATAAVVLVLSLAYGMVALIGYSVSFDKTTFRLLRGESNLFYTLAKWENNKLHVELPENIDKQSPTMTLIYDENGQLLWAQRDVPWLMKMIQPDWLKSNGFHEIEADVNDTSLLLSGDHSIQQQLQEVREDDDDAEMTHSVAVNVYPATSRMPKLTIVVVDTIPVELKSSYMVWSWFIYVLSANLLLVIPLLWVAAWWSLRPIEALAKEVRELEEHNRELLNPATTRELTSLVRNLNRLLKSERERYDKYRTTLTDLTHSLKTPLXXLQXXLRSLRSEKMSVSDAEPVMLEQISRISQQIGYYLHRASMRGGTLLSRELHPVAPLLDNLTSALNKVYQRKGVNISLDISPEISFVGEQNDFVEVMGNVLDNACKYCLEFVEISARQTDEHLYIVVEDDGPGIPLSKREVIFDRGQRVDTLRPGQGVGLAVAREITEQYEGKIVAGESMLGGARMEVIFGRQHSAPKDE

The variants in this assay derive from B1. Nature of the assay: enrichment ratio after two sorts for PhoP signalling (ratio (wild type AVST 3.29)); higher = more functional. To be noted: with PhoP (E. coli).
For TEIA, the enrichment ratio was 5.22. Consider RVAC, for which the enrichment ratio was at most 0.25. Turning to LPRF, the enrichment ratio was at most 0.25. As to VFWD, the enrichment ratio was at most 0.25. For the variant DAPE, the enrichment ratio is at most 0.25. On to QDDV, for which the enrichment ratio was at most 0.25. With HFGH, the enrichment ratio is at most 0.25.

Take TCGH: the enrichment ratio came to 23.5.

As to NHSH, the enrichment ratio is at most 0.25. Take TLGH: the enrichment ratio came out at 12.5. Regarding VEGH, the enrichment ratio was at most 0.25. THSH: the enrichment ratio is 12.3. The result for SHSH reads 0.368; that for THGH, 13.1. Consider TLGP, for which the enrichment ratio is at most 0.25.

Turning to KLGH, the enrichment ratio is at most 0.25. In the case of KSGH, the enrichment ratio is at most 0.25.

With TCGP, the enrichment ratio was 1.63. With NPCL, the enrichment ratio was at most 0.25. On to WFFE, for which the enrichment ratio is at most 0.25. IMHM: the enrichment ratio was at most 0.25. For the variant NGPM, the enrichment ratio is at most 0.25. Take PILN: the enrichment ratio was at most 0.25.

For the variant REPM, the enrichment ratio was at most 0.25. Turning to FADW, the enrichment ratio is at most 0.25. Consider TMGP, for which the enrichment ratio was at most 0.25. Turning to TMGH, the enrichment ratio came out at 15.3.

Consider TMTH, for which the enrichment ratio was found to be 9.92. For STKH the value was at most 0.25. For MEYL, the enrichment ratio is 3.47. On to MMGV, for which the enrichment ratio was at most 0.25. For MNYL the value was 12; for KLYL, at most 0.25.

For the variant MNNL, the enrichment ratio was 0.29. MLYL: the enrichment ratio is 10.2. For TTGD, the enrichment ratio worked out at 0.456. For MCYL, the enrichment ratio was found to be 13. With MEGV, the enrichment ratio was at most 0.25. For MCGV, the enrichment ratio came to 13.4. The result for TTGM reads 28.6; that for YTGM, at most 0.25; that for DQFA, at most 0.25. Regarding KQAS, the enrichment ratio is at most 0.25. For PFKG the value was at most 0.25; for NGPW, at most 0.25. On to AAVK, for which the enrichment ratio is at most 0.25.

In the case of MCDS, the enrichment ratio is at most 0.25. As for MCYI, the enrichment ratio stood at 27.7. Consider NAHM, for which the enrichment ratio was at most 0.25. For the variant TAHM, the enrichment ratio worked out at 14.1. For KAHM the value was at most 0.25; for MCYK, at most 0.25. Take MCRM: the enrichment ratio is at most 0.25. For MCAY, the enrichment ratio turned out to be 4.41. Regarding MCWM, the enrichment ratio came out at 16.4. In the case of MCVA, the enrichment ratio was at most 0.25.

Turning to MCCK, the enrichment ratio is at most 0.25. For MCWI the value was 18.3; for LMRM, at most 0.25; for TVRL, 0.897. On to LALM, for which the enrichment ratio was 8.02. Regarding FHFV, the enrichment ratio is at most 0.25.

Regarding EESR, the enrichment ratio was at most 0.25. The result for THGM reads 12.3; that for FDHM, at most 0.25; that for FVHM, at most 0.25.

For ICAM, the enrichment ratio is 17.4. With MAHM, the enrichment ratio is 14.7. For the variant MCAM, the enrichment ratio was 12.2. The result for TGGM reads at most 0.25; that for KCGM, at most 0.25; that for ICGM, at most 0.25. For KCAM, the enrichment ratio was at most 0.25. MKAM: the enrichment ratio is at most 0.25. For ICWM the value was at most 0.25; for GDQT, at most 0.25; for TWQT, at most 0.25.

With IVCI, the enrichment ratio was at most 0.25.

As to MNFL, the enrichment ratio was 14.1. With MCGM, the enrichment ratio turned out to be 12.2.

As for MLAM, the enrichment ratio came to 15.5. On to MAAK, for which the enrichment ratio was at most 0.25. For the variant MLWM, the enrichment ratio is at most 0.25. Turning to MKFL, the enrichment ratio was found to be 0.755. Take MCDM: the enrichment ratio was at most 0.25. Consider TNFL, for which the enrichment ratio is at most 0.25.

MKAK: the enrichment ratio was at most 0.25. Take MCAK: the enrichment ratio turned out to be 21.4.

Regarding MLNM, the enrichment ratio is at most 0.25. Take MCVM: the enrichment ratio is at most 0.25. The result for KFHC reads at most 0.25; that for RINI, at most 0.25.

As to PWSK, the enrichment ratio was at most 0.25. As for EKTT, the enrichment ratio was at most 0.25. The result for YVYD reads at most 0.25; that for WNEY, at most 0.25; that for VGWQ, 1.18.

Turning to FPFF, the enrichment ratio was at most 0.25. With GAHW, the enrichment ratio is at most 0.25. As to GIYF, the enrichment ratio is at most 0.25. On to RKRF, for which the enrichment ratio was at most 0.25. With MCSQ, the enrichment ratio amounted to 11.6. The result for TCYL reads 16.2. Take NCYL: the enrichment ratio was at most 0.25.

For KCSQ, the enrichment ratio was at most 0.25. LTYL: the enrichment ratio was determined as 0.587. Take TTDM: the enrichment ratio was 22.8.

Regarding LNYL, the enrichment ratio is at most 0.25. With ITDM, the enrichment ratio is at most 0.25.

As to LSYL, the enrichment ratio is 11.2. Take KCYL: the enrichment ratio is at most 0.25. With YTDM, the enrichment ratio was at most 0.25. Turning to MQSQ, the enrichment ratio is at most 0.25. Consider YSLM, for which the enrichment ratio turned out to be 9.22. For the variant KKFE, the enrichment ratio was at most 0.25.

In the case of ELTM, the enrichment ratio was at most 0.25. For TLNS the value was 6.81; for EHKW, at most 0.25; for HFHT, at most 0.25. For the variant QNLL, the enrichment ratio was at most 0.25. For NWYY the value was at most 0.25; for IMGQ, at most 0.25; for PTPW, at most 0.25. The result for TWNY reads at most 0.25; that for KCHM, at most 0.25.

Turning to MDHM, the enrichment ratio was at most 0.25. The result for MCHM reads 16.7.

As to YPGL, the enrichment ratio was at most 0.25. The result for SGMD reads at most 0.25; that for SGMW, at most 0.25; that for SGMN, 30.2. For SGWN, the enrichment ratio was at most 0.25. Take SGMV: the enrichment ratio was determined as 14.3.

SGCV: the enrichment ratio worked out at 15.2. Regarding SGHF, the enrichment ratio is at most 0.25. As to SGNL, the enrichment ratio amounted to 0.304. Consider SGMF, for which the enrichment ratio came out at 13.3.

For the variant SGWV, the enrichment ratio was at most 0.25. As for SGGF, the enrichment ratio worked out at 1.06. In the case of SGCI, the enrichment ratio was determined as 10.3.

Consider IRYD, for which the enrichment ratio is at most 0.25. ARIW: the enrichment ratio is at most 0.25. The result for QYQP reads at most 0.25; that for YDYL, at most 0.25; that for LNRM, at most 0.25. SGMG: the enrichment ratio was found to be 0.699.

Regarding SGMS, the enrichment ratio stood at 6.87. Turning to SGMI, the enrichment ratio is 25. For EIPP the value was at most 0.25; for EECC, at most 0.25. Take FECC: the enrichment ratio was found to be 22.6. For SECC, the enrichment ratio was determined as 38.

In the case of HPCC, the enrichment ratio is at most 0.25.

As for TECC, the enrichment ratio came out at 30. With SPCC, the enrichment ratio is at most 0.25. For SLCC, the enrichment ratio is 8.22.

As for FSCC, the enrichment ratio was determined as 1.27. For IECC, the enrichment ratio was found to be 11.9.

Turning to HECC, the enrichment ratio came out at 7.31. As to IPCC, the enrichment ratio is at most 0.25.

For the variant FCCC, the enrichment ratio was at most 0.25. Take KYGK: the enrichment ratio was at most 0.25. As to RDWY, the enrichment ratio is at most 0.25. FLEP: the enrichment ratio is at most 0.25. Consider HSIW, for which the enrichment ratio was at most 0.25. With MECC, the enrichment ratio amounted to 14.4. As to NECC, the enrichment ratio is at most 0.25. For QECC, the enrichment ratio was at most 0.25. With APCG, the enrichment ratio is at most 0.25. For HWFW, the enrichment ratio is at most 0.25. Turning to QDYL, the enrichment ratio was at most 0.25. Regarding KAQC, the enrichment ratio was at most 0.25. As for NHQC, the enrichment ratio was at most 0.25. For the variant VVQC, the enrichment ratio came out at 12.7. The result for TSQC reads 14.5; that for SHQC, at most 0.25; that for VYQC, at most 0.25.

Consider TKQC, for which the enrichment ratio was determined as 12.8. Turning to KSQC, the enrichment ratio was at most 0.25. As for THQC, the enrichment ratio amounted to 13.1. Take VLQC: the enrichment ratio is at most 0.25. The result for NQQC reads at most 0.25; that for NSQC, at most 0.25; that for FREL, at most 0.25. Consider PHMW, for which the enrichment ratio was at most 0.25. For YKAD the value was at most 0.25; for LFMF, at most 0.25; for WKII, at most 0.25. Turning to WHFY, the enrichment ratio is at most 0.25. As to WCRI, the enrichment ratio is at most 0.25. In the case of QMHF, the enrichment ratio was found to be 13.5. Consider QMDH, for which the enrichment ratio amounted to 15. With QMHI, the enrichment ratio is at most 0.25. Regarding QMNG, the enrichment ratio was determined as 38.7. For QMMI the value was at most 0.25. The result for QMGE reads 96.1; that for QMTH, at most 0.25; that for QMWW, at most 0.25. On to QMGF, for which the enrichment ratio amounted to 6.84.

Consider QEGE, for which the enrichment ratio was at most 0.25. Regarding QMDS, the enrichment ratio was at most 0.25. For the variant QRNG, the enrichment ratio was at most 0.25.
